Test results: PubChem BioAssay AID651658 (Broad Institute, 2012)
Values joined by “and” are separate entries in the source; they are usually repeats but may differ in a detail not shown here. Identical values can stand only once. The campaign covered roughly 340,000 compounds. About 5,100 (1.5%) were called active. The sample holds actives, similar compounds and a random draw of the others, so the mix is not that of the screen.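 How the source made its calls: active means mean Tm shift, scaled 0 neutral to 100 positive control, at about 1.3% or above, every replicate too (limit read from the data); inconclusive means no clear call, values can overlap the other calls; inactive means the rest.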

target: Fibroblast growth factor 22 (Homo sapiens) (UniProt Q9HCT0); test: binders of human FGF22 protein, primary screen, FGF22 synaptogenesis inhibitor project, biophysical, thermal shift, single point (AID 651658); settings: recombinant FGF22 thermal shift, SYPRO orange fluorescence; at 9.99 µM; stronger effect = higher value; percent of sucrose octasulfate shift, DMSO zero
Sequence (Q9HCT0 whole entry, looked up): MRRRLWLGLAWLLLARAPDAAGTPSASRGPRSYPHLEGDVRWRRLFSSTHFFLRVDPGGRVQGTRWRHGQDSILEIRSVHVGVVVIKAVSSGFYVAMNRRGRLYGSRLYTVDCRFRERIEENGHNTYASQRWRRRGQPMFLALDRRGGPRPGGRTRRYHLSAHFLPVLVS

Compound	activity (Tm shift, normalised)
NS(=O)(=O)c1ccc(NC(=O)COC(=O)c2c3c(nc4ccccc24)/C(=C\c2ccc4c(c2)OCO4)CCC3)cc1	-0.081% (inactive)
CC(=O)Cc1nsc(NC(=O)c2ccc(Cl)cc2Cl)n1	44.2% (active)
COc1ccc(C(=O)CCc2ccccc2O)c(OC)c1	-0.131% (inactive)
C[C@H]1CN([C@@H](C)CO)C(=O)c2cc(N(C)C)ccc2O[C@@H]1CN(C)Cc1ccccc1	0.118% (inactive)
COc1ccc(C(=O)OCc2cc(=O)n3ccsc3n2)cc1F	44% (active)
COc1ccc(-c2ccc([C@@H]3[C@@H](CO)N4C(=O)CN(Cc5ccccc5)C[C@@H]34)cc2)cc1	-0.039% (inactive)
O=[N+]([O-])c1ccc(F)cc1Oc1nc(-c2cccnc2)nc2ccccc12	43.2% (active)
CCCN(C)C[C@@H]1OCCCC[C@@H](C)Oc2ccc(NS(=O)(=O)c3c(C)noc3C)cc2C(=O)N([C@H](C)CO)C[C@@H]1C	-0.518% (inactive)
O=C(CSCc1ccc([N+](=O)[O-])cc1)Nc1cccc(C(=O)Nc2ccccc2C(=O)O)c1	-0.059% (inactive)
COc1cccc(CN2CCNC(=O)C2CC(=O)N(C)CCc2ccccn2)c1 (centres undefined)	43% (active)
O=C(CC(F)(F)F)N1C[C@H]2[C@@H](c3ccccc31)[C@H](CO)N2C(=O)Cc1ccccc1	-0.096% (inactive)
COc1ccc(Cl)cc1NC(=O)CN(C)C(=O)c1cc(-c2cccs2)nn1-c1ccccc1	0.161% (inactive)
Cc1ccc(S(=O)(=O)Nc2ccc3c(c2)C(=O)N(C)[C@@H]2CC[C@@H](CC(=O)O)O[C@H]2CO3)cc1	-0.106% (inactive)
CCOc1cc(NC(=O)Nc2ccccc2)c(OCC)cc1NC(=O)CC	-0.075% (inactive)
C[C@H]1CN([C@@H](C)CO)S(=O)(=O)c2ccc(Br)cc2O[C@H]1CN(C)Cc1ccccn1	-0.079% (inactive)
N#CCC(=O)NC(=O)NCC1CC1	45.2% (active)
CCCNC(=O)Nc1ccc2c(c1)C(=O)N(C)C[C@H](OC)[C@@H](C)CN(C)[C@@H](C)CO2	-0.468% (inactive)
COc1ccc2c3c(n(C)c2c1)[C@@H](CO)N(C(=O)c1cnccn1)CC31CCN(C(C)=O)CC1	-0.238% (inactive)
COc1ccccc1C(=O)Nc1ccc(Nc2ccccc2)cc1	-0.034% (inactive)
CN(C)c1ccc(/C=N/Nc2cc(N3CCOCC3)nc(N3CCOCC3)n2)cc1	43.5% (active)
C=CCc1ccc(OCC(O)CN2CCN(Cc3ccccc3)CC2)c(OC)c1 (centres undefined)	43.3% (active)
COc1ccccc1-c1cnc2c(c1)C(=O)N([C@@H](C)CO)C[C@H](C)[C@H](CN(C)C(=O)c1ccncc1)O2	0.396% (inactive)
O=C(Cn1cnc2ccccc21)Nc1ccccc1-c1ccccc1	0.098% (inactive)
CCCCn1c(N)c(N(CC)C(=O)/C=C/c2ccco2)c(=O)[nH]c1=O	0.345% (inactive)
Cc1ccc(CN2CCN(Cc3cn(C)nc3-c3ccccc3)CC2CCO)o1 (centres undefined)	-0.412% (inactive)

Compound	activity (Tm shift, normalised)
CCN(C[C@H]1N[C@@](CC)(C(=O)OC)[C@H]2C(=O)N(C)C(=O)[C@@H]12)C(=O)Nc1ccc(F)cc1	-0.067% (inactive)
C[C@@H]1CN([C@H](C)CO)S(=O)(=O)c2ccc(-c3ccncc3)cc2O[C@H]1CN(C)S(=O)(=O)c1ccccc1F	-0.04% (inactive)
COc1cccc(NC(=O)N2C[C@@H](O)COC[C@@H]3O[C@@H](CC(=O)NC4CCC4)CC[C@H]32)c1	-0.083% (inactive)
CO[C@H]1CN(C)C(=O)c2cc(NC(=O)C3CCC3)ccc2OC[C@H](C)N(CC2CCCCC2)C[C@@H]1C	0.141% (inactive)
Cc1ccc(S(=O)(=O)N2C[C@@H](O)COC[C@@H]3O[C@H](CC(=O)NCCCN(C)C)CC[C@H]32)cc1	0.016% (inactive)
O=C(NC1Cc2ccccc2C1)[C@@H]1[C@@H](CO)[C@@H]2Cn3c(ccc(C4=CCCC4)c3=O)[C@H]1N2CC1CC1	0.451% (inactive)
Cc1ccc2c(Cl)c(C(=O)Nc3nn[nH]n3)sc2c1	-0.027% (inactive)
O=C(O)c1cccc(S(=O)(=O)Nc2ccc(O)cc2Sc2nc3ccccc3s2)c1	15.9% (active)
CCCOc1ccc(NC(=O)CC2C(=O)N(C)C(=S)N2Cc2ccc3c(c2)OCO3)cc1 (centres undefined)	2.52% (active)
COc1cccc(CNC(=O)c2n[nH]c3ccccc23)c1	0.239% (inactive)
Cc1ccc2[nH]c(=O)c(CN3CCCCC3)c(-c3ccccc3)c2c1	43.2% (active)
O=C(c1cccc([N+](=O)[O-])c1)N1CCN(Cc2ccccc2)CC1	0.006% (inactive)
Cn1cnc(CCNC(=O)C[C@H]2CC[C@@H]3[C@H](COC[C@H](O)CN3C(=O)C3CC3)O2)c1	-0.297% (inactive)
O=C(CCN1CCCCC1)N[C@H]1CC[C@H](CCNS(=O)(=O)c2ccc(F)cc2)O[C@@H]1CO	0.837% (inactive)
CO[C@@H]1CN(C)C(=O)c2ccc(NC(=O)Nc3c(C)noc3C)cc2OC[C@H](C)N(CC2CC2)C[C@H]1C	0.073% (inactive)
Cc1ccc(SC(C)C(=O)NCc2ccc(F)cc2)cc1 (centres undefined)	43.3% (active)
CC(=NNC(=O)c1ccc2nc[nH]c2c1)c1ccc(Br)cc1	0.573% (inactive)
OC[C@@H]1[C@H](c2ccc(Br)cc2)[C@@H]2CN(Cc3ccccn3)CCCCN12	0.488% (inactive)
O=C(CN1CCCCCC1)NCCN1C(=O)S/C(=C\c2ccccc2Cl)C1=O	0.458% (inactive)
O=C(Nc1ccccc1F)N1C[C@H]2[C@@H](c3ccccc31)[C@@H](CO)N2C(=O)Cc1cccnc1	0.459% (inactive)
O=C(C[C@H]1CC[C@@H](NC(=O)c2ccc(F)cc2)[C@@H](CO)O1)NCc1ccncn1	-0.132% (inactive)
COc1ccc(C(=O)CSc2nnnn2C)c(OC)c1	43% (active)
CCC(=O)N1C[C@@H](C)[C@H](OC)CN(C)C(=O)c2ccc(NC(=O)NC(C)C)cc2OC[C@H]1C	-0.086% (inactive)
C[C@@H]1CN([C@@H](C)CO)C(=O)c2cc(NC(=O)Nc3ccc4c(c3)OCO4)ccc2O[C@@H](C)CCCCO[C@@H]1CN(C)S(=O)(=O)c1cccs1	0.586% (inactive)
C[C@H]1CN([C@@H](C)CO)C(=O)Cc2cc(NC(=O)Cc3cn(C)c4ccccc34)ccc2O[C@@H]1CN(C)Cc1ccccc1	1.38% (active)

Compound	activity (Tm shift, normalised)
COCCn1cnc2c1c(=O)n(Cc1ccc(Br)cc1)c(=O)n2Cc1ccccc1	0.138% (inactive)
CCN(CC)S(=O)(=O)c1ccc(Cl)c(C(=O)NCCN2CCOCC2)c1	-0.116% (inactive)
CC(C)NC(=S)N1CCN(S(C)(=O)=O)CC1	-0.113% (inactive)
O=C1CC(c2ccccc2)C(=O)N2C(=O)CC(c3ccccc3)C(=O)N12 (centres undefined)	-0.169% (inactive)
COc1ccccc1OCCOc1ccc(/C=C2\C(=N)N3N=C(C)SC3=NC2=O)cc1	-0.133% (inactive)
COc1ccc(CNC(=O)C2CCCC2)cc1	-0.099% (inactive)
O=C(c1cnccn1)N1CC(=O)N2[C@H](C1)[C@H](c1ccc(/C=C/c3ccccc3)cc1)[C@@H]2CO	-0.069% (inactive)
COc1ccccc1C1CCN(c2ccc([N+](=O)[O-])cn2)CC1	0.136% (inactive)
CCN(CC(=O)Nc1cccc(S(N)(=O)=O)c1)Cc1nc2ccccc2c(=O)[nH]1	42.3% (inactive)
COc1ccc2c(C)cc(SCC(=O)NCC3CCCO3)nc2c1 (centres undefined)	0.011% (inactive)
C[C@H]1CN([C@@H](C)CO)S(=O)(=O)c2ccc(C#Cc3cccnc3)cc2O[C@H]1CN(C)C(=O)CN(C)C	-0.747% (inactive)
O=C(C[C@H]1C[C@@H]2c3cc(NC(=O)Nc4ccc(C(F)(F)F)cc4)ccc3O[C@@H]2[C@@H](CO)O1)NCC1CC1	5.86% (active)
Cc1cc(N)n(-c2ccc(S(=O)(=O)N3CCCC3)cc2[N+](=O)[O-])n1	-0.196% (inactive)
O=C(COC(=O)c1ccc2c(c1)OCCO2)NCc1ccccc1Cl	-0.43% (inactive)
CNC(=O)/C(C#N)=C/c1c(F)cccc1Cl	0.243% (inactive)
O=[N+]([O-])c1ccc(N2CCOCC2)cc1	-0.032% (inactive)
C[C@H]1CCCCO[C@@H](CN(C)Cc2ccccc2)[C@@H](C)CN([C@@H](C)CO)C(=O)c2cc(NC(=O)CCCN(C)C)ccc2O1	-0.026% (inactive)
CCS(=O)(=O)N[C@@H]1CC[C@@H](CC(=O)NCC2CC2)O[C@H]1CO	0.034% (inactive)
CSc1ccccc1NC(=O)CN(C)CC(=O)Nc1cccc(Br)c1	-0.022% (inactive)
Cc1ccc(C)n1NC(=O)c1ccc([N+](=O)[O-])cc1	0.235% (inactive)
O=C(Nc1ccncc1)Nc1ccc(F)cc1	0.093% (inactive)
CN1C(=O)c2cc(NC(=O)c3cccc(F)c3)ccc2OC[C@@H]2O[C@@H](CC(=O)NCC3CCCCC3)CC[C@H]21	-0.226% (inactive) and -0.131% (inactive)
Cc1c(-c2ccccc2)n[nH]c1C(=O)N=Nc1c(O)[nH]c2ccccc12	0.025% (inactive)
COC(=O)C1=C(C)N(C)C(=O)NC1c1ccc([N+](=O)[O-])o1 (centres undefined)	43.8% (active)
